# In the supplement of paper PMC8728848:
# The sample as a whole holds a higher share of the strongest signals than the screen did.
# Legend:
# Test in all cases: glycan array binding signal (z-score within array); higher = stronger binding
# Details in all cases: glycan notation: IUPAC condensed, linker removed
# [1] = biological target: Fuc(a1-2)Gal(b1-4)GlcNAc(b1-2)Man(a1-3)[Fuc(a1-2)Gal(b1-4)GlcNAc(b1-2)Man(a1-6)]Man(b1-4)GlcNAc(b1-4)GlcNAc
# Summary of the method: (§1)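 Glycan array binding is given as a within-array Z-score, which can be read as non-binding when negative. The arrays, 3228 of them, came from the Consortium for Functional Glycomics database and were retained only where the protein sequence was available. Z-scores were averaged across arrays of the same protein sequence at different concentrations or buffers and across linkers.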
# [2] = biological target: Fuc(a1-2)Gal6S(b1-4)Glc6S
# Summary of the method: as §1
# [3] = biological target: Fuc(a1-2)[Gal(a1-4)]Gal(b1-4)GlcNAc
# Summary of the method: as §1
# [4] = biological target: Fuc(a1-3)[Gal3S(b1-4)]Glc6S
# Summary of the method: as §1
# [5] = biological target: Fuc(a1-3)[Gal3S(b1-4)]GlcNAc6S
# Summary of the method: as §1
# [6] = biological target: Fuc(a1-3)[GalNAc(b1-4)]GlcNAc
# Summary of the method: as §1
# [7] = biological target: Fuc(a1-4)GlcNAc
# Summary of the method: as §1
# [8] = biological target: Gal(a1-3)Gal(b1-4)[Fuc(a1-3)]GlcNAc
# Summary of the method: as §1
# [9] = biological target: Gal(b1-3)Gal
# Summary of the method: as §1
# [10] = biological target: Gal(b1-3)GalNAc(b1-4)Gal(b1-4)Glc
# Summary of the method: as §1
# [11] = biological target: Gal(b1-3)GlcNAc(b1-2)Man(a1-3)[Gal(b1-3)GlcNAc(b1-2)Man(a1-6)]Man(b1-4)GlcNAc(b1-4)[Fuc(a1-6)]GlcNAc
# Summary of the method: as §1
# [12] = biological target: Gal(b1-3)GlcNAc(b1-3)Gal(b1-4)Glc
# Summary of the method: as §1
# [13] = biological target: Gal(b1-3)[Fuc(a1-4)]GlcNAc(b1-3)Gal(b1-4)GlcNAc
# Summary of the method: as §1
# [14] = biological target: Gal(b1-4)GalNAc(a1-3)[Fuc(a1-2)]Gal(b1-4)GlcNAc
# Summary of the method: as §1
# [15] = biological target: Gal(b1-4)GlcNAc(b1-6)Gal(b1-4)GlcNAc
# Summary of the method: as §1
# [16] = biological target: Gal3S(b1-3)GlcNAc
# Summary of the method: as §1
# [17] = biological target: Gal3S(b1-4)Glc6S
# Summary of the method: as §1
# [18] = biological target: Gal3S(b1-4)[Fuc(a1-3)]Glc
# Summary of the method: as §1
# [19] = biological target: Gal3S4S(b1-4)GlcNAc
# Summary of the method: as §1
# [20] = biological target: Gal3S6S(b1-4)GlcNAc6S
# Summary of the method: as §1
# [21] = biological target: Glc(a1-4)Glc
# Summary of the method: as §1
# [22] = biological target: Glc(a1-6)Glc(a1-6)Glc
# Summary of the method: as §1
# [23] = biological target: GlcA(b1-3)Gal
# Summary of the method: as §1
# [24] = biological target: GlcNAc(b1-3)Gal(b1-4)GlcNAc(b1-3)Gal(b1-4)GlcNAc
# Summary of the method: as §1
# [25] = biological target: GlcNAc(b1-4)GlcNAc
# Summary of the method: as §1
# [26] = biological target: GlcNAc(b1-4)GlcNAc(b1-4)GlcNAc
# Summary of the method: as §1
# [27] = biological target: GlcNAc(b1-6)Gal(b1-4)GlcNAc
# Summary of the method: as §1
# [28] = biological target: Man(a1-2)Man(a1-2)Man(a1-6)[Man(a1-3)]Man
# Summary of the method: as §1
# [29] = biological target: Neu5Ac(a2-3)Gal(b1-3)GalNAc
# Summary of the method: as §1
# [30] = biological target: Neu5Ac(a2-3)Gal(b1-3)GalNAc(b1-4)[Neu5Ac(a2-3)]Gal(b1-4)Glc
# Summary of the method: as §1
binder,measurement,setting,value
"GIINTLQKYYCRVRGGRCAVLSCLPKEEQIGKCSTRGRKCCRRKK [Beta-Defensin 3 (Homo sapiens), P81534]",glycan array binding signal (z-score),[1],-0.692
same,glycan array binding signal (z-score),[2],5.67
same,glycan array binding signal (z-score),[3],-0.449
same,glycan array binding signal (z-score),[4],3.57
same,glycan array binding signal (z-score),[5],8.21
same,glycan array binding signal (z-score),[6],-0.467
same,glycan array binding signal (z-score),[7],-0.369
same,glycan array binding signal (z-score),[8],-0.233
same,glycan array binding signal (z-score),[9],0.134
same,glycan array binding signal (z-score),[10],-0.315
same,glycan array binding signal (z-score),[11],-0.62
same,glycan array binding signal (z-score),[12],-0.348
same,glycan array binding signal (z-score),[13],-0.493
same,glycan array binding signal (z-score),[14],-0.395
same,glycan array binding signal (z-score),[15],-0.485
same,glycan array binding signal (z-score),[16],0.98
same,glycan array binding signal (z-score),[17],4.37
same,glycan array binding signal (z-score),[18],0.062
same,glycan array binding signal (z-score),[19],4.31
same,glycan array binding signal (z-score),[20],3.11
same,glycan array binding signal (z-score),[21],0.053
same,glycan array binding signal (z-score),[22],-0.18
same,glycan array binding signal (z-score),[23],1.72
same,glycan array binding signal (z-score),[24],-0.356
same,glycan array binding signal (z-score),[25],-0.569
same,glycan array binding signal (z-score),[26],-0.463
same,glycan array binding signal (z-score),[27],-0.369
same,glycan array binding signal (z-score),[28],-0.442
same,glycan array binding signal (z-score),[29],-0.221
same,glycan array binding signal (z-score),[30],-0.555
